# Screens from PubChem BioAssay.
# A selection: hits, their analogues and other compounds. The true share with any hit is near 3.4%.
# COUP-TFII inh – blocks human COUP-TFII nuclear receptor | inhibition, % at 8.6 µM | HEK293T NGFI-A luciferase reporter, luminescence | 0.7% of 370,000 active | P24468;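 active = inhibition above a per-plate cutoff, mean inhibition of test wells between control levels plus 3 SD, cut at about 38% in these data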;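 note: cells cotransfected with COUP-TFII expression vector driving the NGFI-A reporter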
# Target sequence (P24468 whole entry, looked up): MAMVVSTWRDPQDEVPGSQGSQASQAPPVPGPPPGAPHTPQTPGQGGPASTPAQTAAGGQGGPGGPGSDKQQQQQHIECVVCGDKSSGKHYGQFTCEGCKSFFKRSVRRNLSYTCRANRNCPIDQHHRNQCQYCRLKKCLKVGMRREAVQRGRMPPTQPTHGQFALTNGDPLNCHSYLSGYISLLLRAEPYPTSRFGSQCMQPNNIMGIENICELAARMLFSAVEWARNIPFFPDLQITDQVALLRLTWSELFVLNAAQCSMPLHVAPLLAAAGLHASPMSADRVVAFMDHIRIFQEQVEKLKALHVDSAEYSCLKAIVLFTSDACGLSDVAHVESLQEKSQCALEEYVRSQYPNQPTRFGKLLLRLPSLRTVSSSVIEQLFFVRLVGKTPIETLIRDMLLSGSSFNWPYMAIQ
# Gli-Sufu antag – antagonists of Gli-Sufu signaling. Sufu-KO-LIGHT fibroblasts, Gli luciferase reporter luminescence. inhibition, % at 5 µM. 0.74% of 340,000 active. AID 588413;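 active = inhibition above about 55%, limit read from the data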
# H9c2 protect – myocardial damage modulation in H9c2 cells; 0.63% of 360,000 active; protection from H2O2 cell death, % at 20 µM; H9c2 cardiomyocytes, H2O2 injury protection, ATPLite, 2 h;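 active = compounds giving at least 50% protection of heart cells from peroxide-induced death in the single-dose screen, raw or plate-pattern-corrected value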
# SMARCA2 act – activators of SMARCA2 function. activation, % at 9.1 µM. 1% of 370,000 active. MG213 cells, MMTV-luciferase reporter, dexamethasone, overnight; in the data active = activation above about 7.8%
# FXN GAA850 act – activators of GAA850 frataxin (FXN) promoter; HEK293 lucGAA850 FXN promoter luciferase reporter, 24 h; percent of 10 µM SAHA response; activation, % at 6 µM; 0.56% of 360,000 active; AID 540364;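 active = activation above the average of all compounds screened plus 3 SD, cutoff fixed separately per campaign, cut at about 7.5% in these data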
# GalR3 antagonist – antagonists of human GalR3. AID 651719. inhibition, % at 3 µM. 0.44% of 360,000 active. HEK293 GalR3-CNG cAMP membrane potential fluorescence; galR3 body fused to GalR1 C-terminus;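 active = inhibition above the screen-wide average plus 3 SD, cut at about 13% in these data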;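 note: forskolin and galanin both at EC90 stimulate the cells; cAMP rise reported by CNG channel membrane potential dye signal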
# GAA30 counter – GAA30 FXN promoter activation counter-screen; shares compounds with FXN GAA850 act; HEK293 lucGAA30 FXN promoter luciferase, 24 h; DMSO = 0%, 5 µM ipriflavone = 100%; activation, % at 6 µM; 66% of 1,900 active; AID 588350;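 active = mean activation above the mean of solvent-only control wells plus 3 SD, cut at about 22% in these data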;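 note: counterscreen of GAA850 promoter hits where activity marks nonselective or luminescence artifacts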
# GAA850 confirm – GAA850 FXN promoter activation confirmation; shares compounds with FXN GAA850 act; HEK293 lucGAA850 FXN promoter luciferase reporter, 24 h; 100% = activation by SAHA; activation, % at 6 µM; 86% of 1,900 active; AID 588351;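 active = mean activation above a set limit taken from the primary screen, cut at about 8% in these data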
# Numbers stand for hits; - = inactive; . = not tested or not shown.
SMILES,COUP-TFII inh,Gli-Sufu antag,H9c2 protect,SMARCA2 act,FXN GAA850 act,GalR3 antagonist,GAA30 counter,GAA850 confirm
CC(C)n1nnnc1SCC(=O)c1ccc2c(c1)OCCO2,-,-,-,-,-,-,.,.
COc1ccc([C@@H]2[C@@H]3C(=O)N(C(C)(C)C)C(=O)[C@@H]3[C@]3(Cc4ccc(Cl)cc4)C(=O)N(c4cccc(C)c4)C(=O)N23)cc1,-,-,-,-,-,-,.,.
CC1=NN(c2ccccc2)C(=O)/C1=C/C=C/c1ccc(N(C)C)cc1,-,-,-,-,-,-,.,.
Cn1cccc1C(=O)N1CCN(S(=O)(=O)c2ccc(F)cc2)CC1,-,.,.,-,.,.,.,.
COc1cccc(CNc2cnc3ccccc3c2)c1O,-,-,-,-,-,-,.,.
O=Cc1cn(CC(O)CN2CCCCC2)c2ccccc12 (stereo not drawn),-,-,-,-,-,-,.,.
O=C1[C@H](Cc2ccccc2)NCC=CC[C@H](c2ccco2)N1Cc1ccccc1,-,-,-,-,11,-,-,-
COc1cccc(NC(=O)Nc2cc(C)ccc2F)c1,-,-,-,-,8.2,-,80,25
CCOc1ccc(C(=O)/C=C/c2ccc(SC)cc2)cc1,-,-,-,-,-,-,.,.
CC(C)C(=O)OCCCN1CCC2(CCC(c3ccccc3)CC2)C1=O (stereo not drawn),-,.,.,-,.,.,.,.
COc1cccc(C(=O)/C=C2\Sc3ccccc3N2C)c1,-,-,-,-,-,-,.,.
Nc1nc(N)nc(-c2ccc(Oc3ccccc3)cc2)n1,-,-,-,-,10.9,-,26.8,13.8
Cc1cccc(C)c1NC(=O)C1(C)CSCC(=O)N1CCc1ccccc1 (stereo not drawn),-,.,.,-,.,-,.,.
C[C@H]1[C@@H](NS(=O)(=O)c2ccccc2[N+](=O)[O-])CC[C@@]23CCCN2C(=O)CCC[C@@H]13,-,.,.,.,.,.,.,.
COc1cccc(NC(=O)Nc2c(-c3ccc(F)cc3)nc3ncccn23)c1,-,.,.,-,.,.,.,.
O=C1CCCN1CCCNc1ncnc2c1cnn2-c1ccc(Cl)cc1,-,-,-,-,15,-,76,33
C/C(=N\NC(=O)COc1ccc(C(C)(C)C)cc1)c1cc2ccccc2o1,-,-,-,-,9.5,-,104.6,39.1
CCOC(=O)N1CCN(S(=O)(=O)c2ccc(C(=O)NNc3nc4c(C)cc(C)cc4s3)cc2)CC1,-,-,-,-,-,.,.,.
N#Cc1cc2c(nc1SCC(N)=O)CCCCC2,-,-,-,-,9.6,-,108.5,38.1
CCOC(=O)Cc1nc(N2CCN(CCN)CC2)c2c(C)c(C(=O)OCC)sc2n1,-,.,.,-,.,.,.,.
CCCN1C(=O)C(=O)N(CC(=O)N2c3ccccc3NC(=O)CC2C)C1=O (stereo not drawn),-,.,-,-,-,-,.,.
O=C(Nc1nnc(C2CCCCC2)s1)c1cccs1,-,.,-,-,7.8,-,94.7,27.0
CN(C)c1ccc(O)c2c1CC1CC3[C@@H](N(C)C)C(=O)C(C(N)=O)C(=O)[C@]3(O)C(=O)C1C2=O (stereo partly drawn),-,-,-,-,11,-,35,11
CSCCC(NC(N)=O)C(=O)Nc1ccc(F)c(Cl)c1 (stereo not drawn),-,-,-,-,-,-,.,.
CC1(C)Cc2c(c(N3CCOCC3)nc3sc(C#N)c(N)c23)CS1,-,-,-,-,8.3,-,-,16
SMILES,COUP-TFII inh,Gli-Sufu antag,H9c2 protect,SMARCA2 act,FXN GAA850 act,GalR3 antagonist,GAA30 counter,GAA850 confirm
COc1ccc(Cn2nnnc2CN(Cc2cc3cccc(C)c3[nH]c2=O)C2CCCC2)cc1,-,-,-,-,7.8,-,-,-
Cc1ccc(OCCn2cnc3c(N)ncnc32)cc1,-,-,-,-,8.0,-,-,9.8
Cc1c(NC(=O)C2CCCN(S(=O)(=O)c3ccc(Cl)s3)C2)c(=O)n(-c2ccccc2)n1C (stereo not drawn),-,.,.,-,.,.,.,.
Cc1nc2nc(-c3ccccc3)nn2c(C)c1C,-,-,-,-,7.6,-,115,41
CCC(=O)N/C(N)=N/c1nc2ccccc2o1,-,-,-,-,7.8,-,113.2,37.4
Cn1ncc2c1ncn1nc(CCc3ccccc3)nc21,-,-,-,-,9.1,-,106,29
COc1ccc(-c2nnn3c2Cn2c4ccccc4c(=O)n2[C@@H](C)C3)cc1,-,.,.,-,.,.,.,.
CCOCCOC(=O)c1[nH]c2c(c1C)C(=O)CC(c1cc(OC)c(OC)c(OC)c1)C2 (stereo not drawn),-,-,-,-,-,-,.,.
COc1ccccc1-c1cccc(-c2nc(C(=O)N3CCCCC3)cc3c2[C@@H](CCO)N(S(=O)C(C)(C)C)C3)c1 (stereo partly drawn),-,.,-,-,.,-,.,.
COC(=O)C1=C(C)N(C)C(=NCc2ccc(C(F)(F)F)cc2)NC1c1ccc(C(F)(F)F)cc1 (stereo not drawn),-,.,.,-,.,-,.,.
Cc1ccc(C(=O)NCc2ccc3c(c2)OCO3)cc1C,-,-,-,-,8.7,-,57.1,21.6
CCS(=O)(=O)c1ncc(Cl)c(C(=O)Nc2ccc(C)cc2)n1,-,-,-,-,19.3,-,-,-
O=C(N/N=C/C=C\c1ccco1)c1ccccn1,-,-,-,-,7.7,-,63,38
CC(=O)c1cccc(Nc2nc(-c3ccccc3)cs2)c1,-,-,-,-,7.8,-,101.1,28.2
CN(C)c1ncnc2sc(-c3ccccc3)cc12,-,-,-,-,9.0,-,45.6,18.4
COCCNC(=O)C1CCCN(C(=O)c2sccc2C)CC1 (stereo not drawn),-,.,-,-,-,-,.,.
Cc1ccc(-n2nc3ccc(NC(=O)C(C)C)cc3n2)cc1,-,-,-,-,7.9,-,106.1,37.5
O=[N+]([O-])c1ccc(N/N=C2/CCCCC2c2ccccn2)cc1 (stereo not drawn),-,-,-,-,-,-,.,.
Cc1ccc2nc(/C(C#N)=C\c3ccc([N+](=O)[O-])o3)[nH]c2c1,-,.,-,-,8.1,-,-,-
Brc1ccc(OCCN2CCOCC2)cc1,-,-,-,-,-,-,.,.
OCC[C@@H]1C[C@H](O)[C@@H](O)[C@]2(CCc3ccccc3O2)O1,-,-,-,-,-,-,.,.
